Records with an inconclusive call do not appear. Calls of active or inactive are those of the source. Unless noted, calls come from the whole dose curve; as a rule, active = well fitted curve in the direction sought with a large enough effect; inconclusive = small, poorly fitted or top-dose-only effect, or another doubt; inactive = no such curve, though single readings can be large; an effect the other way counts as inactive or inconclusive.
Tests used:
[1] = qHTS for Inhibitors of the Functional Ribonucleoprotein Complex (vRNP) of Lassa (LASV) Arenavirus: LASV Primary Screen - GLuc reporter signal (AID 1347082; calls by dose curve; tested in HEK293 reporter line; note: nearly all actives have a fitted effect of over 60% in size; note: potency is the fitted concentration of half-maximal effect)
[2] = qHTS for Inhibitors of the Functional Ribonucleoprotein Complex (vRNP) of Lassa (LASV) Arenavirus: Viability assay - alamar blue signal for LASV Primary Screen (AID 1347083; calls by dose curve; tested in HEK293 reporter line; note: nearly all actives have a fitted effect of over 80% in size; note: potency is the fitted concentration of half-maximal effect)
[3] = qHTS for Inhibitors of the Functional Ribonucleoprotein Complex (vRNP) of Lymphocytic Choriomeningitis Arenaviruses (LCMV): Viability assay - alamar blue signal for LCMV Primary Screen (AID 1347085; calls by dose curve; tested in HEK293 reporter line; note: nearly all actives have a fitted effect of over 80% in size; note: potency is the fitted concentration of half-maximal effect)
[4] = biological target: Nucleoprotein (Lymphocytic choriomeningitis virus (strain Armstrong)) (UniProt P09992); experiment: qHTS for Inhibitors of the Functional Ribonucleoprotein Complex (vRNP) of Lymphocytic Choriomeningitis Arenaviruses (LCMV): LCMV Primary Screen - GLuc reporter signal (AID 1347086; calls by dose curve; note: nearly all actives have a fitted effect of over 70% in size; note: potency is the fitted concentration of half-maximal effect)
Nucleoprotein (Lymphocytic choriomeningitis virus (strain Armstrong)), sequence (P09992 whole entry, looked up): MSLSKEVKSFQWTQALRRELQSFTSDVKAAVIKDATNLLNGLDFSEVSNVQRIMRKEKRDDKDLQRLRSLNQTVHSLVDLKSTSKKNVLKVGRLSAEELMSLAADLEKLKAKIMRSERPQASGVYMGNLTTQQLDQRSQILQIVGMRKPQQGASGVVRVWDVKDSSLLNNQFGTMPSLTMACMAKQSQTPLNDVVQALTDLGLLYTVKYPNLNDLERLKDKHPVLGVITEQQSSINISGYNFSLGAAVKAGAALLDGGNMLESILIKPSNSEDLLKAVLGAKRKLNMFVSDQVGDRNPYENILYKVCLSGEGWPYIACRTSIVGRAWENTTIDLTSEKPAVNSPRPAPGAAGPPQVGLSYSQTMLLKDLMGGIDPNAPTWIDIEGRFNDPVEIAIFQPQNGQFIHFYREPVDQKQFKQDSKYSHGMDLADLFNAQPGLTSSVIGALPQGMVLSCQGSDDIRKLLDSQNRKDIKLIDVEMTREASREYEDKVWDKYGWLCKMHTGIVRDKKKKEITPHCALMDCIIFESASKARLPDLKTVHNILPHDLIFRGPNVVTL

[5] = qHTS of pediatric cancer cell lines to identify multiple opportunities for drug repurposing: Primary screen for TC32 cells (AID 1347089); note: nearly all actives have a fitted effect of over 60% in size
How it was run: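 Measured quantity: luminescence from CellTiter-Glo, reflecting metabolically active TC32 cells following 48 h of compound. Curves came straight from multi-point titrations, with 8 or 11 points in primary and 11 in confirmatory screening.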

[6] = qHTS of pediatric cancer cell lines to identify multiple opportunities for drug repurposing: Primary screen for DAOY cells (AID 1347090); note: series mostly up to about 46 µM; nearly all actives have a fitted effect of over 55% in size
How it was run: (§1)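 Eight- or eleven-point concentration series, 48 h treatment at 37 degrees C in growth media; readout CellTiter-Glo luminescence. Potency and efficacy were taken from the concentration-response curves.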

[7] = qHTS of pediatric cancer cell lines to identify multiple opportunities for drug repurposing: Primary screen for SJ-GBM2 cells (AID 1347091)
How it was run: as §1

[8] = qHTS of pediatric cancer cell lines to identify multiple opportunities for drug repurposing: Primary screen for A673 cells (AID 1347092); note: nearly all actives have a fitted effect of over 45% in size
How it was run: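 Cells are plated, rested 5 h, dosed by pintool, incubated 48 h, then lysed with CellTiter-Glo and read by luminescence. DMSO is the neutral control; bortezomib at 2.3 uM final is the positive control.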

[9] = qHTS of pediatric cancer cell lines to identify multiple opportunities for drug repurposing: Primary screen for SK-N-MC cells (AID 1347093); note: series mostly up to about 46 µM
How it was run: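 Metabolically active cells were quantified by ATP-dependent luminescence (CellTiter-Glo, 15 min at room temperature) following 48 h treatment. Cells had been plated at 500-1,000 per well and settled for 5 h beforehand.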

[10] = qHTS of pediatric cancer cell lines to identify multiple opportunities for drug repurposing: Primary screen for BT-37 cells (AID 1347094); note: series mostly up to about 57 µM
How it was run: (§2)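 Viability was measured as metabolically active cells after 48 hours of treatment, read by CellTiter-Glo luminescence. Compounds were tested at multiple final concentrations, giving concentration-response curves.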

[11] = qHTS of pediatric cancer cell lines to identify multiple opportunities for drug repurposing: Primary screen for NB-EBc1 cells (AID 1347095)
How it was run: as §2

[12] = qHTS of pediatric cancer cell lines to identify multiple opportunities for drug repurposing: Primary screen for U-2 OS cells (AID 1347096); note: nearly all actives have a fitted effect of over 50% in size
How it was run: (§3)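 Cells (500-1,000/well) in growth media were settled 5 h at 37 degrees C, then given compounds for 48 h. Viability was read as CellTiter-Glo luminescence. Primary runs used MIPE at 11 points (0.78 nM-46 µM) and NPC at 8 points (0.59 nM-46 µM); follow-ups used 11 points.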

[13] = qHTS of pediatric cancer cell lines to identify multiple opportunities for drug repurposing: Primary screen for Saos-2 cells (AID 1347097); note: nearly all actives have a fitted effect of over 40% in size
How it was run: as §2

[14] = qHTS of pediatric cancer cell lines to identify multiple opportunities for drug repurposing: Primary screen for SK-N-SH cells (AID 1347098); note: nearly all actives have a fitted effect of over 65% in size; note: potency is the fitted concentration of half-maximal effect
How it was run: (§4)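 Cells (500-1,000/well) rested 5 h, then received compounds for 48 h; metabolically active cells were measured by CellTiter-Glo luminescence. Final concentrations spanned up to 46 µM (MIPE, 11-point) or 0.59 nM-46 µM (NPC, 8-point) in primary screens, 11-point in follow-ups.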

[15] = qHTS of pediatric cancer cell lines to identify multiple opportunities for drug repurposing: Primary screen for NB1643 cells (AID 1347099); note: nearly all actives have a fitted effect of over 50% in size
How it was run: as §2

[16] = qHTS of pediatric cancer cell lines to identify multiple opportunities for drug repurposing: Primary screen for LAN-5 cells (AID 1347100)
How it was run: as §3

[17] = qHTS of pediatric cancer cell lines to identify multiple opportunities for drug repurposing: Primary screen for BT-12 cells (AID 1347101); note: nearly all actives have a fitted effect of over 25% in size
How it was run: as §4

[18] = qHTS of pediatric cancer cell lines to identify multiple opportunities for drug repurposing: Primary screen for Rh18 cells (AID 1347102); note: nearly all actives have a fitted effect of over 65% in size
How it was run: as §3

Measured: Potency

COc1ccc(S(=O)(=O)Nc2nnc(CC(C)C)s2)cc1
inactive: [1] | [2] | [3] | [4]

OC1(c2ccccc2)CCNCC1
inactive: [1] | [2] | [3] | [4]

Cc1ccc(C(=O)C(C)CN2CCCCC2)cc1 (centres undefined)
inactive: [1] | [2] | [3] | [4]

CCOC(=O)NNc1ccc(N(CC)CC(C)O)nn1 (centres undefined)
inactive: [1] | [2] | [3] | [4]

O=[N+]([O-])c1cncn1CCN1CCOCC1
inactive: [1] | [2] | [3] | [4]

O=C(O)CSCC(=O)NC1CCSC1=O (centres undefined)
inactive: [1] | [2] | [3] | [4]

CC(=O)OCC(=O)[C@H]1CC[C@H]2[C@@H]3CCC4=CC(=O)CC[C@]4(C)[C@H]3CC[C@]12C
inactive: [1] | [2] | [3] | [4]

CCN(Cc1ccncc1)C(=O)C(CO)c1ccccc1 (centres undefined)
inactive: [1] | [2] | [3] | [4]

O=C(c1ccco1)N1CCNCC1
inactive: [1] | [2] | [3] | [4]

Cn1c([N+](=O)[O-])cnc1COC(N)=O
inactive: [1] | [2] | [3] | [4]

c1ccc2c(c1)CCCC2C1=NCCN1 (centres undefined)
inactive: [1] | [2] | [3] | [4]

COc1cccc2c1C(=O)c1c(O)c3c(c(O)c1C2=O)C[C@@](O)(C(C)=O)C[C@H]3O[C@H]1C[C@H](N)[C@H](O)[C@H](C)O1
active: [1] 1220 nM | [2] 153 nM | [3] 153 nM | [4] 273 nM

COc1cc(C(=O)N2CCOCC2)cc(OC)c1OC
inactive: [1] | [2] | [3] | [4]

CC(=O)NCCCCCC(=O)O
inactive: [1] | [2] | [3] | [4]

CC(NN)c1ccccc1 (centres undefined)
inactive: [1] | [2] | [3] | [4]

CC(=O)[C@H]1CC[C@H]2[C@@H]3C=CC4=CC(=O)CC[C@@]4(C)[C@@H]3CC[C@]12C
inactive: [1] | [2] | [3] | [4]

CCN(CC)C(=O)c1ccc(O)c(OC)c1
inactive: [1] | [2] | [3] | [4]

CCN1CCC[C@H]1CNC(=O)c1cc(S(N)(=O)=O)ccc1OC
inactive: [1] | [2] | [3] | [4]

O=C(c1ccccc1)C(O)c1ccccc1 (centres undefined)
inactive: [1] | [2] | [3] | [4]

COc1ccc(C(=O)NCc2ccc(OCCN(C)C)cc2)cc1OC
inactive: [1] | [2] | [3] | [4]

CC(C)(N)Cc1ccccc1Cl
inactive: all assays above

CCCOC(=O)c1cncn1C(C)c1ccccc1 (centres undefined)
inactive: all assays above

NC(=O)CS(=O)C(c1ccccc1)c1ccccc1 (centres undefined)
inactive: all assays above

Clc1ccccc1N1CCNCC1
inactive: all assays above

Nc1nc(N)nc(NC2CC2)n1
inactive: all assays above

CCc1cc2c(s1)-n1c(C)nnc1CN=C2c1ccccc1Cl
inactive: all assays above

CCN(CC)CCc1c[nH]c2ccccc12
active: [14] 37000 nM
inactive: all other assays above

C=CCC1([C@H](C)CCC)C(=O)NC(=O)NC1=O
inactive: all assays above

CO[C@@]1(NC(=O)C(C(=O)O)c2ccc(O)cc2)C(=O)N2C(C(=O)O)=C(CSc3nnnn3C)CO[C@@H]21 (some centres undefined)
inactive: [1] | [2] | [3] | [4]

O=C(N/N=C/c1ccc([N+](=O)[O-])o1)c1cc([N+](=O)[O-])cc([N+](=O)[O-])c1O
inactive: all assays above

CC(C)NC(C)C
inactive: all assays above

O=C(O)c1ccc[n+]([O-])c1
inactive: [1] | [2] | [3] | [4]

COc1cccc([C@@]2(O)CCCC[C@@H]2CN(C)C)c1
inactive: all assays above

C#CC(O)(C=CCl)CC (centres undefined)
inactive: all assays above

CCCCCCCC(=O)OCC(COC(=O)CCCCCCC)OC(=O)CCCCCCC
inactive: [1] | [2] | [3] | [4]

CCCCCCCCCCCCCCCC(=O)OC(C)C
inactive: [1] | [2] | [3] | [4]

CC(=O)OCC(=O)[C@@]1(O)[C@H](C)C[C@H]2[C@@H]3CCC4=CC(=O)C=C[C@]4(C)[C@@]3(F)[C@@H](O)C[C@@]21C
inactive: [1] | [2] | [3] | [4]

COC(=O)C(Cl)C(=O)OC
inactive: all assays above

CCC(C)(C)c1ccc(O)cc1
inactive: all assays above

CCC1(c2ccccc2)C(=O)N(COC)C(=O)N(COC)C1=O
inactive: all assays above

C=CCN1C[C@H](C)N([C@H](c2ccc(C(=O)N(CC)CC)cc2)c2cccc(OC)c2)C[C@H]1C
inactive: all assays above

Oc1ccc(Cl)cc1
inactive: all assays above

CC(C)C[C@H](NC(=O)CNC(=O)[C@H](Cc1ccc(O)cc1)NC(=O)[C@H](CO)NC(=O)[C@H](Cc1c[nH]c2ccccc12)NC(=O)[C@H](Cc1cnc[nH]1)NC(=O)[C@@H]1CCC(=O)N1)C(=O)N[C@@H](CCCN=C(N)N)C(=O)N1CCC[C@H]1C(=O)NCC(N)=O (stereo in doubt)
inactive: [1] | [2] | [3] | [4]

N#Cc1ccc(C(c2ccc(C#N)cc2)n2cncn2)cc1
inactive: [1] | [2] | [3] | [4]

CCN[C@@H](C)Cc1cccc(C(F)(F)F)c1
inactive: all assays above

O=S(=O)(O)CCS
inactive: [1] | [2] | [3] | [4]

CCC(C)C(C)(COC(N)=O)COC(N)=O (centres undefined)
inactive: all assays above

COP(=S)(OC)Oc1ccc(S(=O)(=O)N(C)C)cc1
inactive: all assays above

COc1ccc2c3c1O[C@H]1[C@H](O)CC[C@H]4[C@@H](C2)N(C)CC[C@@]341
inactive: all assays above

CC(=O)c1ccc(O)c(C(N)=O)c1
inactive: [1] | [2] | [3] | [4]

Source: PubChem BioAssay (NCATS)
